Growth data for 13 compounds are collected here from PubChem BioAssay (NCI).

The structures appear in SMILES notation. Compounds without any hit were thinned out: in the full panel of roughly 83,000, 20% have a hit.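 Method: cells in 96-well plates; compound added at one concentration; 48 h incubation; percent growth measured; values under 10 scored active.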 Values without a mark were called inactive. Active and inactive are the calls of the source.

Among the test systems are NCI-H23 lung; NCI-H226 lung; NCI-H322M lung; HOP-62 NSCLC; NCI-H460 lung; HOP-92 NSCLC; NCI-H522 lung; A549/ATCC NSCLC; 786-0 renal; COLO 205 colon.
Common to all, as to assay: NCI-60 one-dose screen, 48 h (100 = growth as untreated, 0 = no growth, -100 = all killed)
Details in all cases: 10 µM unless noted

Take `OC(c1cc2cc(Cl)c(Cl)cc2c2cc(C(F)(F)F)ccc12)C1CCCCN1` (stereo not given): the growth in the experiment on NCI-H23 lung was -52.9% (active); in the experiment with NCI-H226 lung, -72.3% (active); in the experiment with NCI-H322M lung, -8.7% (active); in the experiment with HOP-62 NSCLC it was -80.7% (active); in the experiment with NCI-H460 lung, -71.8% (active); in the experiment with HOP-92 NSCLC it was -70.9% (active). Also, the growth with NCI-H522 lung was -78.4% (active); with A549/ATCC NSCLC, -84% (active); in the experiment with 786-0 renal, -78.1% (active); with COLO 205 colon, -88.2% (active).

Take `O=C1c2cc3c(cc2-c2c1c1ccc(F)cc1c(=O)n2CCCNCCO)OCO3`: the growth in the experiment with NCI-H23 lung is -57.3% (active); in the experiment with NCI-H226 lung, -60.1% (active); in the experiment with NCI-H322M lung it was -33.3% (active); with HOP-62 NSCLC, -48.9% (active); in the experiment with NCI-H460 lung, -36.8% (active); in the experiment with HOP-92 NSCLC, 2.28% (active). The growth in the experiment on NCI-H522 lung is -53.9% (active); in the experiment with A549/ATCC NSCLC, -74.4% (active); in the experiment on 786-0 renal it was -84.8% (active); in the experiment on COLO 205 colon, -66.5% (active).

For `COc1cccc(-c2nc(SCC(=O)Nc3ccc(C(=O)/C=C/c4ccc(OC)c(OC)c4)cc3)[nH]c(=O)c2C#N)c1`, the growth in the experiment with NCI-H23 lung was 77.7%; with NCI-H226 lung, 105%; in the experiment on NCI-H322M lung, 76.3%; in the experiment with HOP-62 NSCLC it was 94.1%; in the experiment with NCI-H460 lung, 94.7%; in the experiment with HOP-92 NSCLC it was 93.2%. Moreover, the growth is 75.4% in the experiment with NCI-H522 lung, 90.6% with A549/ATCC NSCLC, 99.4% in the experiment on 786-0 renal and 103% with COLO 205 colon.

For `COc1ccc(S(=O)(=O)N2CCCCCC2)cc1NC(=O)c1[nH]c(C)c2c1CCCCC2=O`, the growth is 30.4% in the experiment with NCI-H23 lung; 45.5% in the experiment with NCI-H226 lung; 35.8% in the experiment on NCI-H322M lung; 26.8% in the experiment on HOP-62 NSCLC; 42.2% in the experiment on NCI-H460 lung; 31.5% in the experiment with HOP-92 NSCLC. Moreover, the growth was 27.3% in the experiment with NCI-H522 lung, 29.6% in the experiment on A549/ATCC NSCLC, 34.9% with 786-0 renal and 26.8% in the experiment with COLO 205 colon.

`OCc1ccc(N2CCc3cccc(F)c3C2)cc1Cl`: the growth with NCI-H23 lung is 84.7% [0.1 µM]; in the experiment on NCI-H226 lung it was -6.37% [0.1 µM] (active); in the experiment on NCI-H322M lung, 106% [0.1 µM]; with HOP-62 NSCLC it was 44.7% [0.1 µM]; with NCI-H460 lung, 31% [0.1 µM]; with HOP-92 NSCLC, 82.3% [0.1 µM]. The growth was 80.6% [0.1 µM] in the experiment on NCI-H522 lung, 62.9% [0.1 µM] in the experiment on A549/ATCC NSCLC, 66.4% [0.1 µM] with 786-0 renal and 24.9% [0.1 µM] in the experiment with COLO 205 colon.

`CC[C@@H](C(=O)[C@@H](C)[C@@H](O)[C@H](C)[C@@H]1O[C@@H]([C@@H](CC)C(=O)O)CC[C@@H]1C)[C@H]1OC2(C=C[C@@H](O)[C@]3(CC[C@@](C)([C@H]4CC[C@](O)(CC)[C@H](C)O4)O3)O2)[C@H](C)C[C@@H]1C` (stereo not given in full): the growth is 4.65% (active) with NCI-H23 lung; 14.1% in the experiment with NCI-H226 lung; 24.2% in the experiment with NCI-H322M lung; 39.3% in the experiment on HOP-62 NSCLC; 10% in the experiment with NCI-H460 lung; -14.8% (active) in the experiment with HOP-92 NSCLC. Also, the growth with NCI-H522 lung is -54.6% (active); in the experiment with A549/ATCC NSCLC it was 11.9%; with 786-0 renal, 3.62% (active); in the experiment on COLO 205 colon, 17.1%.

Regarding `O=[N+]([O-])c1ccc(Nc2nc(NCCN3CCOCC3)ncc2[N+](=O)[O-])cc1`, the growth in the experiment with NCI-H23 lung is 89.9%; in the experiment on NCI-H226 lung it was 92%; in the experiment with NCI-H322M lung, 85%; in the experiment with HOP-62 NSCLC, 96%; in the experiment with NCI-H460 lung it was 94.4%; in the experiment with HOP-92 NSCLC, 89.9%. For the same compound, the growth in the experiment on NCI-H522 lung was 72.6%; in the experiment on A549/ATCC NSCLC it was 98.9%; in the experiment on 786-0 renal it was 92.6%; in the experiment on COLO 205 colon, 97.1%.

For the compound `COc1ccc(S(=O)(=O)N2CCN(C)CC2)cc1NC(=O)c1[nH]c(C)c2c1CCCCC2=O`, the growth in the experiment on NCI-H23 lung was 66.9%; with NCI-H226 lung, 61.7%; with NCI-H322M lung, 59.9%; in the experiment with HOP-62 NSCLC, 43.4%; in the experiment on NCI-H460 lung, 73.3%; in the experiment on HOP-92 NSCLC it was 34.6%. In addition, the growth with NCI-H522 lung was 50.1%; in the experiment on A549/ATCC NSCLC, 62.3%; with 786-0 renal, 58.6%; in the experiment with COLO 205 colon, 33.1%.

Regarding `CCOC(=O)c1c(CN2CCN(C)CC2)nc2ccc(Cl)cc2c1-c1ccccc1`, the growth with NCI-H23 lung was 74.7%; in the experiment on NCI-H226 lung, 103%; in the experiment with NCI-H322M lung, 108%; with HOP-62 NSCLC, 70.8%; with NCI-H460 lung, 59.5%; with HOP-92 NSCLC it was 30.8%. The growth with NCI-H522 lung was 65.8%; in the experiment with A549/ATCC NSCLC, 67.2%; in the experiment on 786-0 renal, 57.5%; in the experiment on COLO 205 colon, 97%.

In the case of `COc1cccc(/C=C2\Oc3cc(OCCN4CCCC4)ccc3C2=O)c1`, the growth with NCI-H23 lung is 92.2%; in the experiment on NCI-H226 lung, 99.2%; in the experiment on NCI-H322M lung, 92.7%; in the experiment on HOP-62 NSCLC, 96.3%; in the experiment with NCI-H460 lung, 93.8%; with HOP-92 NSCLC, 69.6%. Besides, the growth with NCI-H522 lung was 94.5%; with A549/ATCC NSCLC, 99%; with 786-0 renal, 95.8%; with COLO 205 colon, 93.8%.

With `NNCCc1ccc(NC(=O)CCCc2ccc(/C=C/C(=O)NO)cc2)cc1`, the growth is 64.9% in the experiment on NCI-H23 lung; 36% in the experiment with NCI-H226 lung; 64% in the experiment with NCI-H322M lung; 32.8% in the experiment on HOP-62 NSCLC; 62.8% in the experiment with NCI-H460 lung; 28.8% in the experiment on HOP-92 NSCLC. Also, the growth with NCI-H522 lung is 16.6%; in the experiment with A549/ATCC NSCLC it was 76.4%; in the experiment on 786-0 renal, 71.3%; in the experiment with COLO 205 colon it was 71.2%.

As for `NC(=NCCCOc1ccc(Cl)cc1)Nc1ccc(C(F)(F)F)cc1`, the growth in the experiment on NCI-H23 lung was 33.4%; with NCI-H226 lung, 97.5%; with NCI-H322M lung, 34.9%; with HOP-62 NSCLC, 48.3%; in the experiment on NCI-H460 lung, 18.4%; with HOP-92 NSCLC, 20.9%. Besides, the growth was 42.5% in the experiment on NCI-H522 lung, 49.4% in the experiment with A549/ATCC NSCLC, 53.4% with 786-0 renal and -67.1% (active) in the experiment with COLO 205 colon.

As for `O=C(N(c1ccccc1)c1ccccc1)n1ccc2nc(Cl)nc(Cl)c21`, the growth in the experiment with NCI-H23 lung is 60.8%; with NCI-H226 lung, 53.9%; in the experiment on NCI-H322M lung, 67.9%; in the experiment on HOP-62 NSCLC, 45.5%; in the experiment on NCI-H460 lung, 36.1%; in the experiment on HOP-92 NSCLC, 52.3%. Also, the growth in the experiment on NCI-H522 lung was 24.9%; with A549/ATCC NSCLC it was 56.2%; in the experiment on 786-0 renal, 80.1%; in the experiment on COLO 205 colon it was 77.7%.
